# An excerpt weighted towards active compounds, which were near 2.3% of everything screened.
# CHRM1 PAM: human CHRM1 positive allosteric modulation; P11229; CHO-K1 hM1, Fluo-8 calcium fluorescence, ACh EC20; 0% = ACh EC20, 100% = maximal ACh; activation, % at 3 µM; actives 0.088% (n = 360,000); AID 588819; in the data active = activation above about 19%, passing the limit was not always enough
# Target sequence (P11229 whole entry, looked up): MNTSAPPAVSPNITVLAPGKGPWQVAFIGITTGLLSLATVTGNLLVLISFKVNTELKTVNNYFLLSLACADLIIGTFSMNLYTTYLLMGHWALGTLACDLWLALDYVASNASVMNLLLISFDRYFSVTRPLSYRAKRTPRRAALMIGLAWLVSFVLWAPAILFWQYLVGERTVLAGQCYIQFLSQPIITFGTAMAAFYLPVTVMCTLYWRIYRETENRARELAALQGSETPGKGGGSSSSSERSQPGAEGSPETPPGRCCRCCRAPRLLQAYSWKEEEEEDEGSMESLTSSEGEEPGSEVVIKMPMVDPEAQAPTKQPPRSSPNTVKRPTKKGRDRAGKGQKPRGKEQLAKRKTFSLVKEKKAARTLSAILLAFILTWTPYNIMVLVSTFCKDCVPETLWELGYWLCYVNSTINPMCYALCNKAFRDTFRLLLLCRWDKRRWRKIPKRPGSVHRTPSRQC
# CHRM1 agonist: activates human CHRM1 receptor | actives 0.33% (n = 360,000) | CHO-K1 hM1, Fluo-8 calcium fluorescence, agonist mode; 0% DMSO, 100% acetylcholine EC100 | AID 588814 | activation, % at 3 µM;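 active = activation above the run's mean compound activation plus 3 SD, cut at about 16% in these data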;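 note: peak over basal fluorescence ratio within a 140 s kinetic read after compound addition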
# M1 antag: blocks human M1 muscarinic receptor | P11229 | CHO-K1 hM1, Fluo-8 calcium fluorescence, ACh EC80 antagonist | inhibition, % at 3 µM | actives 1.3% (n = 360,000) | AID 588852;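 active = percent inhibition above its own plate's cutoff, namely the mean of that plate's compound wells plus 3 SD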;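 note: peak over basal fluorescence ratio during 140 s after agonist addition; 0% = ACh EC80 plus DMSO and 100% = DMSO alone without agonist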
# CHO-K1 Ca ag: nonselective activator or artifact in parental CHO-K1 cells; Fluo-8 calcium fluorescence; scaled to maximal ATP response, vehicle zero; activation, % at 3 µM; actives 0.48% (n = 360,000); in the data active = activation above about 15%;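 note: untransfected CHO-K1 host cells lacking M1 receptor as counterscreen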
# CHO-K1 Ca antag: M1 antagonist counterscreen hit in parental CHO-K1 cells; inhibition, % at 3 µM; ATP-induced calcium, Fluo-8 fluorescence; actives 0.6% (n = 360,000);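 active = inhibition above a per-plate cutoff, the plate's mean sample inhibition plus 3 SD, cut at about 24% in these data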;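 note: 0% = DMSO plus EC80 ATP and 100% = DMSO alone without ATP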
# M1 PAM parental: nonselective activator or artifact in parental CHO-K1 calcium assay. activation, % at 3 µM. ATP EC20, Fluo-8 calcium fluorescence; 0% at ATP EC20, 100% at ATP max. actives 0.02% (n = 360,000). AID 602247;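 active = activation above the run cutoff, the mean activation of all test compounds plus 3 SD, cut at about 40% in these data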;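 note: peak over basal fluorescence ratio in a 140 s read after ATP addition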
# Numbers without * were called inactive; . = not tested or not shown.
SMILES,CHRM1 PAM,CHRM1 agonist,M1 antag,CHO-K1 Ca ag,CHO-K1 Ca antag,M1 PAM parental
CC(NC(=O)C12CC3CC(CC(C3)C1)C2)c1ccc(F)cc1 (centres undefined),-3,1,11,0,-13,-19
Cn1c(SCC(=O)Nc2cccc(S(=O)(=O)NC3=NCCCCC3)c2)nnc1-c1ccccc1,-3,-2,21,0,4,-13
COc1ccc(-c2oc(NC(=O)CCl)c(C#N)c2-c2ccc(OC)cc2)cc1,12,7,46*,0,-13,0
CCN1CCN(c2ncnc3c2sc(=S)n3-c2ccccc2)CC1,2,-10,-6,2,2,8
CCOC(=O)N1CCN(c2ncnc3c2[nH]c2ccc(F)cc23)CC1,-15,3,28*,9,19,-6
Cc1ccc(C)c(NS(=O)(=O)c2cc(C(=O)NCc3ccccn3)ccc2C)c1,9,1,1,1,7,-12
COc1cccc(C(=O)C2CCCN(Cc3cccc(-n4nc(C)cc4C)c3)C2)c1 (centres undefined),-30,-10,60*,1,1,2
C#CCOCCOCCOCCNc1nc(N2CCN(C(=O)CCCCCCCCCCNC(=O)[C@@H](CCC(=O)O)n3cc(CCCCCN)nn3)CC2)nc(N2CCN(C(=O)CCCCCCCCCCNC(=O)[C@H](CCCCN)n3cc(C[C@@H](C)CC)nn3)CC2)n1,-16,20*,10,3,-12,5
CC(C)S(=O)(=O)N1CCCC(c2cc(C(=O)Nc3ccc(F)c(Cl)c3)no2)C1 (centres undefined),-10,2,2,14,-3,10
Cc1cccc(C(=O)NC(=S)NNC(=O)c2cccs2)c1,-10,19*,-1,15*,4,-10
Cc1csc(N2CCCC2=O)n1,4,-6,5,0,-2,16
CCc1cc(CNC(=O)C2CCC(=O)N(Cc3cccc(F)c3)C2)on1 (centres undefined),11,-3,-12,6,6,1
CC(=O)c1cnc2c(-c3ccc(Cl)cc3)cnn2c1C,6,0,-8,-1,30*,-8
CN1CC=C2C(C#N)=C(N)C(C#N)(C#N)C(CCc3ccccc3)C2C1 (centres undefined),-4,-1,-2,2,-4,22
CCCCN1C2CCCC1CC(NC(=O)c1cccc(OC)c1)C2 (centres undefined),4,-11,-11,0,-15,10
OC(CN1CCCCC1)CN(c1ccccc1)c1ccccc1 (centres undefined),-25,-10,51*,0,11,-5
CN(c1cccc(NC(=O)Nc2cccc(Cl)c2)c1)S(C)(=O)=O,-12,10,14,18*,20,1
O=C(Nc1ccccc1-c1ccccc1)NC1CC2CCCC(C1)N2Cc1ccc(F)cc1 (centres undefined),-35,-14,98*,-1,0,6
O=C(NCc1cccc(Cl)c1)c1cc(COc2ccc3ncccc3c2)on1,-10,-3,28,12,7,-2
COc1ccc(-c2cc(C3CCN(Cc4ccc([N+](=O)[O-])cc4)CC3)[nH]n2)cc1,6,-3,-4,2,15,-7
CCN(CC)S(=O)(=O)c1cccc(NC(=S)NC(=O)/C=C/c2ccc(S(=O)(=O)N3CCOCC3)cc2)c1,-7,-5,14,1,27*,-14
CC(C)C(O)(C#CCN1CCCCC1)C(C)C,-27,-14,64*,1,-10,12
CCOc1ccc(C(C(=O)NCC2CCCO2)N(Cc2cccc(OC)c2)C(=O)c2snc(C(N)=O)c2N)cc1 (centres undefined),2,-2,2,1,3,-13
Cc1ccc2c(c1)NC(=O)C(CC(=O)O)O2 (centres undefined),-3,-4,3,0,26*,-8
CCCCc1ccc(N/C(N)=N/c2nc(C)cc(C)n2)cc1,-28,35*,83*,42*,46*,-28
SMILES,CHRM1 PAM,CHRM1 agonist,M1 antag,CHO-K1 Ca ag,CHO-K1 Ca antag,M1 PAM parental
Cc1ccccc1Cc1c(C)nc2nc(SCC(=O)NCCCN3CCCCC3)nn2c1C,-31,-13,51*,0,-2,0
Cc1cccc2cc3c(N)c(C(=O)N4CCc5ccccc54)sc3nc12,-11,11,30*,33*,44*,-1
Cc1cc(NC(=O)CS(=O)(=O)c2cn(Cc3cccc(Br)c3)c3ccccc23)no1,14,30*,-5,2,-4,4
O=C1CCSC2=C1SCc1sccc12,.,.,.,0,7,4
COc1ccccc1Nc1nc2c(C)cccc2cc1C#N,7,-4,-2,0,-5,9
Cc1cc2nnc(SC(C)C)n2c2ccccc12,-10,-2,33*,0,-3,-1
COc1cccc2c1OC1(C)CC2NC(=O)N1c1cccc(C(=O)Nc2ccc3c(c2)OCCO3)c1 (centres undefined),-13,-1,28*,3,14,1
COc1cc(C2C=C(c3cccs3)Nc3ncnn32)cc(OC)c1OC (centres undefined),-2,12,8,20*,4,-2
CCN1CCN(S(=O)(=O)c2ccc(Cl)c(C(=O)N(C)Cc3ccccc3)c2)CC1,15,1,-5,0,24*,17
O=C(CN1CCc2cc3c(cc2C1)OCCCO3)Nc1ccc(S(=O)(=O)N2CCCC2)cc1,-22,-3,50*,3,-15,15
CC(C)(C)NCc1cc(Cl)ccc1OCc1ccccc1F,1,-8,3,15*,3,16
Cc1ccc2c(c1)C1(SC(C)C(=O)N1c1ccc(Cl)cc1)C(=O)N2 (centres undefined),-26,-12,25,2,0,12
CN(C)Cc1cc(C(C)(C)c2ccccc2)ccc1O,-27,-5,43*,3,-3,7
CCN(CC)CC(C)CNC(=O)C1(O)c2ccccc2NC(=O)N1c1ccc(Cl)c(Cl)c1 (centres undefined),18,-7,-22,3,-11,9
c1ccc(CCNc2nc(-c3ccncc3)nc3ccccc23)cc1,-14,-4,35*,5,-5,6
O=C(Nc1nnc(SCc2ccc(F)cc2)s1)C1CC(=O)N(c2ccc3c(c2)OCCO3)C1 (centres undefined),-3,-8,6,2,-11,31
Cc1ccccc1OCCCN1C(=O)C(=O)c2cccc(C)c21,7,22*,-11,3,-2,20
Cc1ncc(CN2CCCC(CCC(=O)NCc3ccc(F)c(F)c3)C2)s1 (centres undefined),-3,-13,-2,0,1,8
O=C(Nc1ccccc1)c1cc(C2CCCN(C(=O)CCc3ccccc3)C2)on1 (centres undefined),0,-4,-12,2,-6,12
CCOc1ccc(NC(=O)c2ccccc2NC(=O)c2cccnc2)cc1,0,-3,-5,1,-2,-9
Cc1cc2cc(CNC(=O)c3cccc([N+](=O)[O-])c3)ccc2n1C,3,-7,-6,0,15,5

# Screens (PubChem)
